The record followed here is the supplement of paper PMC9135407.

Structures can show the parent of a compound that is named as a salt.

For this experiment, the system named is primary human hepatic stellate cells (donor 1). The experiment in a line: PSMB2 reference mRNA level vs DMSO (fold); higher = more PSMB2 expression. To be noted: 48 h. How it is done:
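Secondary qRT-PCR screen in primary human HSCs (donor 1), 384-well plates, with compounds dispensed in quadruplicate and incubated for 48 h. Cells-to-CT lysates were used for multiplexed TaqMan qPCR of ACTA2 or COL1A1 with PSMB2 as reference. Fold changes versus DMSO come from a linear model (Ct_gene ~ Ct_PSMB2 + plate + chemical). A hit is defined as COL1A1 and ACTA2 FC <0.5 (FDR <0.05) with PSMB2 between 0.2 and 2.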
For the compound `CN(C)Cc1c(C(=O)NCCOc2ccc(C(=O)NO)cc2)oc2ccccc12` (33.3333 µM), the “PSMB2 reference mRNA level” value worked out at 0.5.

On to `Cc1cccc(Nc2nc(-c3ccncc3)cs2)c1` (11.1 µM), for which the “PSMB2 reference mRNA level” value was found to be 1.45.

With `COc1ccc(NS(=O)(=O)c2sc3ccc(Cl)cc3c2C)cc1N1CCNCC1` (33.3333 µM), the “PSMB2 reference mRNA level” value is 0.507.

As to `Clc1ccccc1CNCC1CCC(CNCc2ccccc2Cl)CC1` (stereo not given) (33.3333 µM), the “PSMB2 reference mRNA level” value is 0.138.

As for `CC[C@@H]1C(=O)N(C)c2cnc(Nc3ccc(C(=O)NC4CCN(C)CC4)cc3OC)nc2N1C1CCCC1` (33.3333 µM), the “PSMB2 reference mRNA level” value worked out at 0.0022.

For the compound `O=C1NC(=O)/C(=C/c2ccc(-c3ccc(F)cc3O)o2)S1` (33.3333 µM), the “PSMB2 reference mRNA level” value was determined as 3.41.

Consider `CNCc1ccc(C)c(NC(=O)c2ccc(Nc3nc(-c4ccccc4)c4ccccc4n3)cc2)c1` (33.3333 µM), for which the “PSMB2 reference mRNA level” value amounted to 0.000816.

Consider `C[C@@H]1CN(CCCn2c3ccccc3c3ccccc32)C[C@H](C)N1` [Rimcazole dihydrochloride] (33.3333 µM), for which the “PSMB2 reference mRNA level” value stood at 0.0107.

With `CS(=O)(=O)CCNCc1ccc(-c2ccc3ncnc(Nc4ccc(OCc5cccc(F)c5)c(Cl)c4)c3c2)o1` (6.66667 µM), the “PSMB2 reference mRNA level” value came to 1.27.

Consider `Cc1cc(Nc2cc(N3CCN(C)CC3)nc(/C=C/c3ccccc3)n2)n[nH]1` (11.1 µM), for which the “PSMB2 reference mRNA level” value was 0.122.

In the case of `N=C(N)SCCc1ccc(OCc2ccc([N+](=O)[O-])cc2)cc1` [KB-R7943 mesylate] (33.3333 µM), the “PSMB2 reference mRNA level” value is 0.61.

`NC[C@@H]1O[C@H](C23CC4CC(CC(C4)C2)C3)Cc2c1ccc(O)c2O` (33.3333 µM): the “PSMB2 reference mRNA level” value turned out to be 0.00124.

With `Cc1ccc(NC(=O)C(C)C)cc1C1CCN(Cc2ccc(Oc3ccc(F)c(F)c3)cc2)CC1` (33.3333 µM), the “PSMB2 reference mRNA level” value came to 2.26.

In the case of `CN1CCC(CNc2ccc3ncc(-c4cccc(OC(F)(F)F)c4)n3n2)CC1` (6.66667 µM), the “PSMB2 reference mRNA level” value came out at 0.712.

On to `CN1CCC(NC(=O)c2cc(-c3c(O)cc(O)cc3Oc3ccc([N+](=O)[O-])cc3)on2)CC1` (33.3333 µM), for which the “PSMB2 reference mRNA level” value stood at 0.306.

For `CCN(CC)CC#CCOC(=O)C(O)(c1ccccc1)C1CCCCC1` (stereo not given) [Oxybutynin chloride] (16.9333 µM), the “PSMB2 reference mRNA level” value is 1.08.

Regarding `CN(C)CCC(c1ccc(Br)cc1)c1ccccn1` (stereo not given) [Brompheniramine maleate] (33.3333 µM), the “PSMB2 reference mRNA level” value was found to be 1.3.

Take `C#CC1(O)CC[C@H]2[C@@H]3CCC4=CC(=O)CC[C@@H]4[C@H]3CC[C@@]21CC` (stereo not given in full) [Norgestrel] (21.3333 µM): the “PSMB2 reference mRNA level” value stood at 1.14.

With `CCCCCCCCCCCCCCCCn1cc[n+](Cc2ccccc2)c1C` (11.1 µM), the “PSMB2 reference mRNA level” value was determined as 0.00468.

In the case of `CN1CCN(Cc2ccc(-c3cnc4[nH]cc(-c5ccc6[nH]ccc6c5)c4c3)cc2)CC1` (6.66667 µM), the “PSMB2 reference mRNA level” value is 0.507.

With `Cc1[nH]c(/C=C2\C(=O)Nc3ccc(S(=O)(=O)N(C)c4cccc(Cl)c4)cc32)c(C)c1C(=O)N1CCN(C)CC1` (33.3333 µM), the “PSMB2 reference mRNA level” value was 0.98.

Take `COC(=O)N[C@H](C(=O)N1CCC[C@H]1c1ncc(-c2ccc(-c3ccc(-c4cnc([C@@H]5CCCN5C(=O)[C@@H](NC(=O)OC)C(C)C)[nH]4)cc3)cc2)[nH]1)C(C)C` (33.3333 µM): the “PSMB2 reference mRNA level” value amounted to 3.28.

On to `CN1CCN2c3ccccc3Cc3ccccc3C2C1` (stereo not given) [Mianserin hcl] (25.2333 µM), for which the “PSMB2 reference mRNA level” value was 1.26.

On to `CN1CCCN(C(c2ccccc2)c2ccc(Cl)cc2)CC1` (stereo not given) [Homochlorcyclizine dihydrochloride] (33.3333 µM), for which the “PSMB2 reference mRNA level” value amounted to 1.19.

In the case of `CNCCCC12CCC(c3ccccc31)c1ccccc12` [Maprotiline hydrochloride] (33.3333 µM), the “PSMB2 reference mRNA level” value turned out to be 1.89.

Regarding `CNCc1ccc(-c2[nH]c3cc(F)cc4c3c2CCNC4=O)cc1` (33.3333 µM), the “PSMB2 reference mRNA level” value came out at 0.974.

Take `Cc1cc(C(=O)Nc2cc(Nc3ccc4c(/C=C/c5ccccn5)n[nH]c4c3)ccc2F)n(C)n1` (33.3333 µM): the “PSMB2 reference mRNA level” value was found to be 0.985.

As to `c1cc(OCCN2CCCCC2)cc(-c2n[nH]c3ccc(-c4nnc[nH]4)cc23)c1` (33.3333 µM), the “PSMB2 reference mRNA level” value came out at 0.677.

As for `CC1(C)CC(=O)c2c(C(F)(F)F)nn(-c3ccc(C(N)=O)c(N[C@H]4CC[C@H](OC(=O)CN)CC4)c3)c2C1` (33.3333 µM), the “PSMB2 reference mRNA level” value was found to be 0.59.

As for `CCN(CC)CCCCNc1ncc2cc(-c3c(Cl)cccc3Cl)c(NC(=O)NC(C)(C)C)nc2n1` (33.3333 µM), the “PSMB2 reference mRNA level” value turned out to be 0.792.

Regarding `CCN(CC)CCOc1ccc(Cc2ccccc2)cc1` [DPPE fumarate] (33.3333 µM), the “PSMB2 reference mRNA level” value was 0.798.

As to `O=C(Nc1ncc(SCCN2CCCC2)s1)[C@]1(c2ccc(S(=O)(=O)C3CC3)cc2)C[C@H]1C1CCCCC1` (11.1 µM), the “PSMB2 reference mRNA level” value was determined as 0.35.

Consider `CCC/C=C\C=C/C(=O)N[C@@H](CC(N)=O)C(=O)NC(CC(N)=O)C(=O)N[C@@H](C(=O)N[C@H](CCCN)C(=O)N[C@@H](C(=O)N[C@@H](C(=O)N[C@@H](C(=O)N[C@H](C(=O)N[C@@H](Cc1ccccc1)C(=O)N[C@H](CCCN)C(=O)NC(C(=O)N[C@H](C(=O)NC(C(=O)NCC(=O)N[C@@H](CC(C)C)C(=O)N[C@H](C)C(=O)NC(C(=O)O)C1CCC(O)C(Cl)C1)C1CCC(O)CC1)[C@H](C)O)C1CCC(O)CC1)[C@H](C)O)C1CCC(O)CC1)C1CCC(O)CC1)[C@H](C)O)C1CCC(O)CC1` (stereo not given in full) (33.3333 µM), for which the “PSMB2 reference mRNA level” value was 0.369.

With `NC(N)=NC(=O)c1nc(Cl)c(N2CCCCCC2)nc1N` [5-(N,N-hexamethylene)amiloride] (33.3333 µM), the “PSMB2 reference mRNA level” value amounted to 0.641.

For the compound `CN(C)CCCCC(=O)Nc1ccc(NC(=S)NC(=O)c2ccc(C(C)(C)C)cc2)cc1` [Tenovin-6] (33.3333 µM), the “PSMB2 reference mRNA level” value is 0.000996.

On to `Cc1ccc(-c2ccc3c(ccc4sc5c(c43)NC[C@@H](C)NC5=O)n2)cn1` (33.3333 µM), for which the “PSMB2 reference mRNA level” value amounted to 3.41.

In the case of `Cc1nc(Nc2ncc(C(=O)Nc3c(C)cccc3Cl)s2)cc(N2CCN(CCO)CC2)n1` (33.3333 µM), the “PSMB2 reference mRNA level” value was 1.6.

Consider `CN1CCC(=C2c3ccccc3C=Cc3ccccc32)CC1` [Cyproheptadine] (33.3333 µM), for which the “PSMB2 reference mRNA level” value is 0.904.

Consider `O=C(O[C@H]1CN2CCC1CC2)N1CCc2ccccc2[C@@H]1c1ccccc1` [Solifenacin succinate] (33.3333 µM), for which the “PSMB2 reference mRNA level” value was 0.935.

Consider `CCNC(=O)c1noc(-c2cc(C(C)C)c(O)cc2O)c1-c1ccc(CN2CCOCC2)cc1` (11.1 µM), for which the “PSMB2 reference mRNA level” value is 1.72.
